Screening data deposited in PubChem by several laboratories.
Most compounds without a hit are left out; they make up all but 5.4% or so of the library.
rCAG binder = molecules binding r(CAG) RNA repeats | r(CAG) RNA repeat, TO-PRO-1 dye displacement fluorescence | inhibition, % at 3 µM | 1.3% of 370,000 active | AID 651821;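 active means inhibition above the plate cutoff, the mean of all test compounds on that plate plus 3 SD, cut at about 35% in these data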;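 further: 0% = DMSO alone and 100% = 100 µM mitoxantrone as full dye displacement; higher means more dye released from RNA so lower well fluorescence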
PHOSPHO1 block = PHOSPHO1 (human) inhibition. Q8TCT1. recombinant PHOSPHO1, absorbance phosphatase assay. inhibition, % at 13.3 µM. 1.1% of 290,000 active; in the data active means inhibition above about 60%
ALR H2O2 inh = inhibitors of human sulfhydryl oxidase ALR; P55789; purified ALR, DTT oxidation, H2O2 HRP-luminol luminescence; inhibition, % (concentration not given with the values); 3.8% of 290,000 active; AID 485317;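 active means mean replicate inhibition above about 79%, with every replicate also reaching it, limit read from the data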
aDG glyco act = alpha-DG glycosylation activation. Pro5-aDG cells, alpha-DG glycosylation AlphaScreen (IIH6); 0% Pro5, 100% B10-LARGE cell signal. activation, % at 10 µM. 0.22% of 360,000 active. AID 624168;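 active means activation of at least 8% versus controls, or a plate z-score of at least 8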;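 further: Pro5 are CHO cells carrying HIG-tagged alpha-DG that lacks glycosylation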
APOBEC3G inh = APOBEC3G (human) deaminase inhibition. inhibition, % at 20 µM. 0.28% of 330,000 active. recombinant A3G, ssDNA deamination FAM/TAMRA fluorescence;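 active means inhibition of at least 40% at 20 µM, with no more than 30% in the related APOBEC3A deaminase screen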;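 further: plate controls were DMSO wells with A3G for no effect and wells lacking A3G enzyme for full effect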
Target sequence (Q9HC16 whole entry, looked up): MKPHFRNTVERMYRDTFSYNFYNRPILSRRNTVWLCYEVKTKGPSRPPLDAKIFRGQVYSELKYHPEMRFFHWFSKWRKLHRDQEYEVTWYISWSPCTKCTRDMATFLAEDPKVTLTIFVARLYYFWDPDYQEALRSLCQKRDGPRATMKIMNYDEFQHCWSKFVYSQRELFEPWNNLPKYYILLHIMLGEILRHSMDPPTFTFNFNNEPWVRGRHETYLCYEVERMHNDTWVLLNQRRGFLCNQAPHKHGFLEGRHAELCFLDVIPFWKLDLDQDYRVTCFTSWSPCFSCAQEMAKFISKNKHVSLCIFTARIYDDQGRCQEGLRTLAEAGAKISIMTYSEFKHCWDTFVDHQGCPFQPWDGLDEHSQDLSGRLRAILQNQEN
A3A deaminase = blocks human APOBEC3A ssDNA deamination. recombinant A3A, FAM/TAMRA ssDNA deamination fluorescence. inhibition, % at 20 µM. 0.41% of 330,000 active. AID 493011;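 active means at least 40% inhibition at 20 µM here, with at most 30% in a related deaminase screen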;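 further: plate controls were A3A with DMSO for no effect and wells lacking A3A enzyme for full effect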
Target sequence (P31941 whole entry, looked up): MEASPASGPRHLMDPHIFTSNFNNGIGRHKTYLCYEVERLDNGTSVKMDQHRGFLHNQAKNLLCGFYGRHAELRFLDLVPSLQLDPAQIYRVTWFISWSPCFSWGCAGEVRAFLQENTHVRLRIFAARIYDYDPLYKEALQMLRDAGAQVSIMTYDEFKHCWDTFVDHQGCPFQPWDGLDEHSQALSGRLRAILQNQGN
* = called active by the depositor; / = no result given.

SMILES	rCAG binder	PHOSPHO1 block	ALR H2O2 inh	aDG glyco act	APOBEC3G inh	A3A deaminase
CCN(CC)CCn1c2c(c(SCC(=O)Nc3ccc4c(c3)OCCO4)nc1=O)CCC2	-8	/	-353	0	-1	1
COc1ccc(N2C(=O)c3[nH]nc(-c4ccccc4)c3C2c2cccc(C(F)(F)F)c2)cc1 (configuration not stated)	5	/	/	/	/	/
CC(C)C(NS(=O)(=O)c1cccs1)C(=O)NCCN1CCN(c2ccccc2)CC1 (configuration not stated)	/	34	99*	0	0	-3
C=C1[C@@H]2CC[C@H]3[C@]4(C)[C@@H](O)CC[C@@](C)(C(=O)OC)[C@H]4C[C@H](O)[C@]3(C2)[C@H]1O	0	/	/	/	/	/
S=c1[nH]nc(-c2ccc(Br)cc2)n1Cc1ccco1	5	37	88*	0	30	1
CCCCOc1ccc(C(=O)N/C(=C/C=C/c2ccccc2)C(=O)NC)cc1	2	-5	-1	0	-5	-1
Cc1onc(-c2ccccc2)c1C(=O)NC(=S)NNC(=O)c1ccccc1O	19	7	30	1	-12	-4
Cc1nc(NC(=O)c2ccccc2)sc1-c1csc(NCCc2ccccc2)n1	21	62*	21	0	-4	0
COc1ccc(C)cc1NCc1ccc([N+](=O)[O-])cc1	-1	24	99*	0	-4	-2
COc1ccc(N2CCN(C(C)C(=O)N(C)Cc3ccccc3)CC2)cc1 (configuration not stated)	-11	28	96*	0	-9	-6
O=C(N[C@H](Cc1ccccc1)C(=O)NCC1CCCO1)[C@H]1O[C@@H](n2ccc(=O)[nH]c2=O)[C@H](O)[C@@H]1O (some centres not stated)	3	/	/	/	/	/
COc1ccc(SCCc2ccncc2)cc1	2	-13	93*	0	-4	-1
CC(=O)OC1CC(C)(C)N(OC(=O)c2ccc(N)cc2)C(C)(C)C1	1	26	98*	0	-7	-1
COc1nc(NCCc2ccc(OC)c(OC)c2)nc(Nc2ccccc2)n1	-5	62*	1	0	-6	-2
Cc1ccc(NC(=O)CSc2n[nH]c(-c3ccco3)n2)c(C)c1	4	-20	51	0	-3	-2
COc1ccc(-n2nnnc2C(c2ccccc2OC(F)(F)F)N2CCN(C/C=C/c3ccccc3)CC2)cc1 (configuration not stated)	6	/	/	0	/	/
CN1CCc2c(sc3nc(SCC(N)=O)n(-c4ccc(Cl)cc4)c(=O)c23)C1	14	-16	/	0	-7	-2
CCOC(=O)c1c(S(=O)(=O)NCC2CCN(Cc3cccc(F)c3)CC2)c(C)n(C)c1C	-3	65*	2	0	-4	-2
Cc1ccc(-n2c(SCC(=O)Nc3ccc4c5c(cccc35)CC4)nc(O)cc2=O)cc1	27	-20	/	0	-3	0
COc1ccc(NC2CCCN(C(=O)CSc3ccccn3)C2)cc1OC (configuration not stated)	-3	38	99*	0	-6	-4
Cc1occc1C(=O)N/N=C/c1ccc2c(c1)OCO2	0	14	-5	0	-3	-1
COc1ccc(C2CC3CN(C4CCCCC4)C(=O)C3N2C)cc1 (configuration not stated)	2	/	/	/	/	/
O=S(=O)(Nc1ccc(N2CCCCC2)cc1)c1ccccc1F	20	24	99*	0	-7	-4
Cc1cc(C(=O)OCCCN(C)C2CN(Cc3cn(Cc4ccccc4C(F)(F)F)nn3)S(=O)(=O)C2)no1 (configuration not stated)	2	/	/	/	/	/
CCOC(=O)c1sc(=S)n(-c2cc(F)ccc2F)c1N	2	-36	5	0	13	0
SMILES	rCAG binder	PHOSPHO1 block	ALR H2O2 inh	aDG glyco act	APOBEC3G inh	A3A deaminase
CCSCCOC(=O)C1=C(C)NC2=C(C(=O)CCC2)C1c1coc2ccccc2c1=O (configuration not stated)	-4	63*	-1	-1	-5	-5
COC(=O)c1ccc(CSc2nnc(Nc3ccc(OC)cc3)s2)o1	-2	71*	8	0	0	0
CCn1c(=NC(=O)CSC(C)=O)sc2cc(F)ccc21	-2	12	98*	0	-1	-5
CCOC(=O)Cc1nnc(NC(=O)Nc2ccccc2)s1	35*	22	-1	0	-4	0
O=C(CN1CCN(c2nc(-c3ccccc3)cs2)CC1)Nc1ccc(Cl)cc1	4	/	/	/	/	/
CCN(CC)c1ccc(/C=N/NC(=S)NC)c(O)c1	0	-22	98*	0	-7	-2
CCOC(=O)Nc1sc2nc(C)cc(C)c2c1-n1cccc1	-8	21	-6	0	2	-3
O=C(NCCN1CCN(c2cccc(Cl)c2)CC1)c1ccc(CSc2nc3ccncc3[nH]2)cc1	3	-12	2	1	-5	1
Cc1ccccc1C(=O)NC1CCCCN(Cc2ccc(Cl)cc2)C1=O (configuration not stated)	3	/	/	/	/	/
COc1ccc(-c2csc(Nc3ncccc3C)n2)cc1OC	4	-45	-1	0	-4	2
Cc1cccc(-c2c3c(=O)n(C)c(=O)n(C)c3cn2-c2ccc(O)cc2)c1	-2	/	95*	0	-3	-1
COC(=O)c1cc(CSC(=N)N)ccc1OCCC(C)C	4	6	99*	0	3	-1
Cc1ccc(C(=O)NN2CCOCC2)cc1	0	7	98*	0	-8	0
COC(=O)C1=C(C)N(Cc2ccc(C(F)(F)F)cc2)C(=NCC2CC2)NC1c1ccccc1C(F)(F)F (configuration not stated)	3	/	/	/	/	/
Cc1cc(O)c(/C=N/Nc2ccc(Cl)cc2)c(=O)o1	5	-106	98*	6.5*	32	6
COc1ccc(OC)c(C(=O)CCCC(=O)c2cc(OC)ccc2OC)c1	-2	/	-7	0	-7	-2
COc1cc(OC)nc(NC(=O)CN2CCN(c3ccc(F)cc3)CC2)n1	/	-1	98*	0	-4	3
O=C1C(SCCO)=C(SCCO)C(=O)c2ccccc21	5	/	-26	0	73*	-7
CSc1nn(CCC#N)c(=O)[nH]c1=O	0	/	/	/	/	/
COc1ccc(NCN2C(=O)CCC2=O)cc1	0	28	17	1	-7	-5
COc1ccc(OC)c(S(=O)(=O)N2CCN(c3ccccc3OC)CC2)c1	-1	30	51	0	-3	2
CCOCCCNc1nc(C)nc2c1nnn2Cc1c(F)cccc1Cl	-6	65*	-5	0	-7	-4
COc1ccc(N2CCN(C(=O)CCNS(=O)(=O)c3ccc(C)cc3)CC2)cc1	-7	/	99*	1	-4	-4
